AGP1-GFP MLPCN: modulators of TOR pathway AGP1-GFP in S. cerevisiae; S. cerevisiae AGP1-GFP multiplex flow cytometry, 3 h; GFP as percent of DMSO wells; GFP response vs DMSO, % at 10 µM; actives 0.02% (n = 320,000); AID 2066;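 active = GFP response relative to DMSO above a set limit, near screen average plus 3 SD, cut at about 150% in these data; inconclusive = fewer than 70 cells counted for the yeast strain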;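 note: median GFP channel fluorescence of the gated AGP1 strain per well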
Myeloid diff 2: promotes myeloid progenitor differentiation | ER-HoxA9 myeloid progenitors, lysozyme-GFP differentiation, flow cytometry | calls only at 10 µM | actives 1% (n = 360,000) | AID 624256;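 active = normalized GFP-positive differentiation at or above the plate's own cutoff, the solvent-only control mean plus 3 SD; inconclusive = no clear call, values can overlap the other calls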;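 note: cells exposed to compound for four days before flow analysis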
MEP2 TOR yeast: modulators of TOR pathway MEP2-GFP in S. cerevisiae; S. cerevisiae MEP2-GFP strain, flow cytometry GFP, 3 h; 100% = DMSO control level; GFP response vs DMSO, % at 10 µM; actives 0.51% (n = 330,000); AID 2016;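 active = GFP response versus DMSO above a set limit, roughly screen mean plus 3 SD, cut at about 180% in these data; inconclusive = fewer than 70 cells counted for a yeast strain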;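 note: median GFP fluorescence of the barcode-gated MEP2-GFP cells per well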
LAP4 TOR yeast: modulators of TOR pathway LAP4-GFP in S. cerevisiae | GFP response vs DMSO, % at 10 µM | actives 0.34% (n = 320,000) | S. cerevisiae LAP4-GFP multiplex, flow cytometry GFP, 3 h; median GFP as percent of DMSO wells;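 active = GFP response vs DMSO above a set limit, about the screen mean plus 3 SD, cut at about 150% in these data; inconclusive = under 70 cell events counted for the yeast strain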
CIT2 TOR yeast: modulators of TOR pathway CIT2-GFP in S. cerevisiae; S. cerevisiae CIT2-GFP strain, flow cytometry, 3 h; 100 means same as DMSO wells; actives 0.065% (n = 320,000); GFP response vs DMSO, % at 10 µM;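 active = GFP response relative to DMSO above a set limit, near the screen mean plus 3 SD, cut at about 150% in these data; inconclusive = Fewer than 70 cells measured for a yeast strain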;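 note: ratio of well median GFP fluorescence to mean of DMSO wells on the plate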
RPL19A TOR yeast: modulators of TOR pathway RPL19A-GFP in S. cerevisiae | AID 2025 | S. cerevisiae RPL19A-GFP strain, flow cytometry, 3 h; stronger effect = lower value | percent response vs DMSO, % at 10 µM | actives 0.3% (n = 330,000);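 active = percent response vs DMSO below 50%; inconclusive = fewer than 70 events counted for the yeast strain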;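 note: median channel GFP fluorescence of the barcoded RPL19A-GFP strain; ratio of sample median GFP to plate DMSO average so 100% = DMSO; lower means less RPL19A-GFP as with rapamycin TOR inhibition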
* marks the source's active call; other numbers are inactive results; i = inactive; u = inconclusive; x = no result given; + = active, no number; [ ] = dose if it differs, or a comment. Compounds with a hit are over-represented: about 1.8% of the library has one in this group of screens.

SMILES | AGP1-GFP MLPCN | Myeloid diff 2 | MEP2 TOR yeast | LAP4 TOR yeast | CIT2 TOR yeast | RPL19A TOR yeast
Cc1ccc(N2C(=O)NC(=O)/C(=C\C=C\c3ccco3)C2=O)cc1C | 101.9 | + | 96.7 | 107.7 | 95.5 | 99.2
O=C1/C(=C\c2ccncc2)N2CCC1CC2 | 95.3 | i | 92.8 | 98.9 | 88.1 | 90.2
CN1CCN(c2nc(N)c(Br)c(Cl)n2)CC1 | 98.1 | + | 93.8 | 99.9 | 100.3 | 94.1
CC1(C)COC(Nc2ccc(Cl)cc2)=N1 | 95.7 | i | 99.3 | 96.5 | 99.0 | 99.2
CC(C)(C)C(=O)N1Cc2cc(N3CCCCC3)ccc2-n2nncc2C1 | x | i | x | x | x | x
COc1cc([C@H]2OC[C@H]3[C@@H]2CO[C@@H]3c2cc(OC)c(O[C@@H]3O[C@H](CO)[C@@H](O)[C@H](O)[C@H]3O)c(OC)c2)cc(OC)c1O[C@H]1O[C@@H](CO)[C@H](O)[C@@H](O)[C@@H]1O | 107.0 | i | 101.2 | 101.5 | 94.2 | 99.4
Cc1ccc(N2C(=O)NC(=O)/C(=C\C=C\c3ccco3)C2=O)cc1 | 104.6 | i | 98.7 | 109.4 | 113.6 | 98.8
CN1/C(=C\C=C2C(=O)NC(=O)NC2=O)C(C)(C)c2ccccc21 | 99.0 | + | 100.0 | 111.4 | 97.0 | 95.1
NC(N)=N/N=C/c1ccc(N2CCOCC2)cc1 | 96.7 | + | 100.3 | 91.0 | 75.2 | 98.2
COC(=O)C1=C(c2ccc3ccccc3c2)C[C@@H]2CC[C@H]1N2C(=O)NC1CC1 | 104.7 | i | 98.5 | 108.8 | 105.6 | 100.7
CN1CCN(c2ccc(F)cc2N)CC1 | 78.7 | i | 100.8 | 83.7 | 88.2 | 93.4
C[C@]12CCC3=C4CCC(=O)C=C4CC[C@H]3C1CC[C@@H]2O (stereo partly specified) | 102.9 | i | 113.8 | 111.0 | 98.1 | 110.4
NC(Cc1ccc(Cl)cc1)c1csc(Nc2ncccn2)n1 (stereo unspecified) | x | + | x | x | x | x
O=C(C1CCN(S(=O)(=O)c2ccccc2)CC1)N1CCC2(CC1)OCCO2 | 28.8 | i | 333.3*[may fluoresce violet] | 109.8 | u | 67.2
Cc1ccc2c(c1)N(CCC(=O)N1CCC3(CC1)OCCO3)C(=O)CO2 | 102.3 | + | 96.9 | 106.2 | 103.1 | 100.7
O=C(/C=C/c1c[nH]c2ccccc12)c1c(O)n(CCc2ccccc2)c(=O)[nH]c1=O | x | + | 112.9 | x | x | 102.0
N#CCCn1cc(C(=O)Nc2ccccc2Cl)c(-c2ccc(F)cc2)n1 | 98.6 | x | 110.1 | 93.8 | 103.1 | 106.6
COC(=O)C1=C(c2ccc(C(C)=O)cc2)C[C@@H]2CC[C@H]1N2C(=O)NCCOc1ccccc1Cl | 103.2 | i | 102.1 | 112.2 | 107.1 | 99.8
O=C(c1cc(=O)[nH]c2ccc(Br)cc12)N1CCC2(CC1)OCCO2 | 103.6 | i | 212.1*[may fluoresce violet] | 82.9 | u | 94.3
O=c1c2ccccc2nc(-c2ccccc2)n1-c1cccnc1 | u | i | 254.3*[may fluoresce violet] | 91.7 | u | 19.1*[may fluoresce violet]
CCCCn1c(O)c(/C=N/N2CCOCC2)c(=O)[nH]c1=S | 114.5 | i | 105.3 | 116.2 | 102.0 | 101.2
CN1C(=O)C(=Cc2ccc(Sc3ccccc3)o2)C(=O)N(C)C1=S | 78.2 | i | 99.4 | 175.9* | 82.8 | 74.2
COC1C(O)C(C)OC(OC2C(Oc3cccc4c(O)c5c(=O)oc6ccc(C)c7c(=O)oc(c34)c5c67)OC(C)C(O)C2O)C1O (stereo unspecified) | x | + | x | x | x | x
CCOC(=O)[C@]12Cc3cc(Cl)ccc3[C@H]1N(C)C(=O)c1cc(OC)ccc12 | x | + | x | x | x | x
CCn1nc(-c2ccccc2)nc2c(=O)n(C)c(=O)nc1-2 | 110.7 | u | 121.6 | 229.2* | 60.5 | 126.1
SMILES | AGP1-GFP MLPCN | Myeloid diff 2 | MEP2 TOR yeast | LAP4 TOR yeast | CIT2 TOR yeast | RPL19A TOR yeast
CCCOC(=O)c1ccc(-[n+]2c(-c3ccccc3)cc(-c3ccccc3)cc2-c2ccccc2)cc1 | 98.5 | i | 98.6 | 102.6 | 96.5 | 108.0
COc1cc2c(cc1OC)C13CCN4CC5=CCOC6CC(=O)N2C1C6C5C3C4 (stereo unspecified) (tested in a mixture with another compound) | x | i | x | x | x | x
CCN(CC)C(=O)Cn1cc(/C=C2\C(=O)NC(=O)N(c3ccccc3F)C2=O)c2ccccc21 | 85.7 | + | 105.9 | 101.4 | 98.6 | 89.0
COC(=O)C1=C(c2cccc(OCc3ccccc3)c2)C[C@@H]2CC[C@H]1N2C(=O)NCc1ccc(OC)cc1 | 101.0 | + | 97.1 | 101.8 | 97.0 | 97.8
NC(N)=N/N=C/c1ccc(N(c2ccccc2)c2ccccc2)cc1 | u | x | 209.0*[may fluoresce violet] | 80.6 | u | 56.3
CN1C(=O)N(C)C(=O)C2(Cc3cc(NC(=O)c4ccccc4)ccc3N3CCCC32)C1=O (stereo unspecified) | 102.2 | i | 103.2 | 100.3 | 104.6 | 105.5
CCOC(=O)[C@]12Cc3cc(OC)ccc3[C@H]1N(C)C(=O)c1cc(OC)ccc12 | x | i | x | x | x | x
COC(=O)C1=C(c2ccc3ccccc3c2)C[C@@H]2CC[C@H]1N2C(=O)NC1CCCCC1 | 101.4 | i | 95.7 | 109.8 | 102.7 | 96.6
Cc1ccc(S(=O)(=O)N2Cc3ccccc3-n3nncc3C2)cc1 | x | i | x | x | x | x
CC(=O)Nc1ccc(S(=O)(=O)N2Cc3ccccc3-n3nncc3C2)cc1 | x | + | x | x | x | x
O=C1NC(=O)C(=Cc2ccc(Sc3ccccc3)o2)C(=O)N1 | 61.7 | i | 85.3 | 163.6* | 71.3 | 85.0
O=c1[nH]c(=S)n(-c2ccccc2)c(O)c1/C=N/N1CCOCC1 | 110.0 | i | 153.0 | 118.6 | 150.8* | 123.8
O=C(c1cc2cc(Cl)ccc2[nH]1)N1CCC2(CC1)OCCO2 | 31.3 | i | 107.8 | 93.2 | 86.5 | 81.4
COc1c(C)cc(C(=O)C2CCCN(Cc3ccccn3)C2)cc1C (stereo unspecified) | 99.4 | i | 103.4 | 89.2 | 99.7 | 101.7
O=C(O)CCC(=O)NCCC1=c2ccccc2=N/C1=C\c1c(O)n(Cc2ccc(F)cc2)c(=S)[nH]c1=O | 108.3 | + | 101.2 | 107.7 | 102.7 | 103.1
O=c1c2ccccc2[se]n1-c1ccccc1 | u | i | 157.0 | u | u | 39.1*[may fluoresce violet]
CNC(=O)Nc1ccc(C(=O)N/N=C\C23CC[C@@H](O)CC2(O)CC[C@@H]2[C@@H]3CCC3(C)C(C4=CC(=O)OC4)CCC23O)cc1 (stereo partly specified) | 19.4 | i | 200.4*[may fluoresce violet] | 92.5 | u | 45.5*[may fluoresce violet]
O=c1ccc2cc(OC3O[C@H](CO)[C@@H](O)[C@H](O)[C@H]3O)c(O)cc2o1 (stereo partly specified) | u | i | 208.1*[may fluoresce violet] | 94.0 | u | 41.0*[may fluoresce violet]
O=C1/C(=C\c2ccc(Cl)c(Cl)c2)N2CCC1CC2 | 89.1 | i | 82.5 | 186.9* | 75.1 | 91.5
